Test results taken from PubChem BioAssay (Tox21).
Active and inactive are the calls of the source. Unless noted, calls follow the shape of the dose curve; as a rule, active = well fitted curve in the direction sought with a large enough effect in the repeat runs; inconclusive = weak or mixed curves; inactive = no such curve, though single readings can be large; an effect the other way counts as inactive or inconclusive.

Key:
[1] = qHTS assay for small molecule agonists of the p53 signaling pathway (AID 651631; calls by dose curve; also: nearly all actives have a fitted effect of over 15% in size)
Procedure, shortened: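 Readout was fluorescence from the LiveBLAzer FRET substrate, applied for 2 h at room temperature after 16 h compound exposure at 37 °C. Cells were the p53RE-bla HCT-116 line, with beta-lactamase driven by p53 response elements.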

[2] = qHTS assay for small molecules that induce genotoxicity in human embryonic kidney cells expressing luciferase-tagged ATAD5 (AID 651632); also: nearly all actives have a fitted effect of over 15% in size; also: potency is read from the fitted curve at half-maximal effect
Procedure, shortened: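 Luminescence read-out: after 16 hr compound exposure at 37C, ATAD5-luciferase HEK293T cells received Amplite, 30 min RT, then CCD imaging. A rise in signal marks genotoxic stress.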

[3] = qHTS assay for small molecule agonists of the p53 signaling pathway - cell viability (AID 651633; calls by dose curve; also: series mostly up to about 83 µM; nearly all actives have a fitted effect of over 30% in size)
Procedure, shortened: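 p53RE-bla cells, seeded at 4,000 per well and rested 5 h at 37 C/5% CO2, received compounds in DMSO for 16 h at 37 C. CellTiter-Glo was then added, and luminescence was read after 30 min at room temperature to gauge cytotoxicity.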

[4] = qHTS assay for small molecules that induce genotoxicity in human embryonic kidney cells expressing luciferase-tagged ATAD5 - cell viability (AID 651634; calls by dose curve; also: nearly all actives have a fitted effect of over 25% in size; also: potency is read from the fitted curve at half-maximal effect)
Procedure, shortened: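 HEK293T ATAD5-luc cells, 2,000/well; compound 15.5 hr, 37C/5% CO2; CellTiter-Fluor 30 min, 37C; fluorescence read.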

[5] = qHTS assay for small molecule disruptors of the mitochondrial membrane potential - cell viability (AID 720634; calls by dose curve;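 also: human HepG2 liver cancer cells; series mostly up to about 83 µM; nearly all actives have a fitted effect of over 20% in size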)
Procedure, shortened: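 Luminescence from CellTiter-Glo (ATP content) gave viability in HepG2 cells, read in the same wells as the MMP dye assay after 1 hr compound exposure at 37 C.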

[6] = qHTS assay to test for compound auto fluorescence at 590 nm (red) in HepG2 cells (AID 720674)
Procedure, shortened: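 Compound auto-fluorescence is scored relative to Rose Bengal sodium, measured at 540/590 nm in live HepG2 cultures after 1 hr compound contact (37 C, 5% CO2).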

[7] = qHTS assay to test for compound auto fluorescence at 535 nm (green) in HepG2 cells (AID 720675)
[8] = qHTS assay to test for compound auto fluorescence at 590 nm (red) in HEK293 cells (AID 720679)
Procedure, shortened: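 Using HEK293 cells at 2,000 per well, the screen added 23 nL of each compound after cell attachment and incubated overnight (37C, 5% CO2). The plate reader then captured red-label fluorescence, Ex/Em 540/590nm.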

[9] = qHTS assay to test for compound auto fluorescence at 535 nm (green) in HEK293 cells (AID 720680)
[10] = qHTS assay to test for compound auto fluorescence at 460 nm (blue) in HEK293 cell free culture (AID 720681)
Procedure, shortened: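 Test compounds were pinned into cell-free culture medium (DMEM with 10% FBS) and fluorescence was read directly at Ex/Em 405/460 nm. Signals were expressed as fluorescence equivalents of triamterene, with DMSO vehicle as control.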

[11] = qHTS assay to test for compound auto fluorescence at 535 nm (green) in HEK293 cell free culture (AID 720682)
Procedure, shortened: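 Compounds were pin-transferred into cell-free DMEM with 10% FBS, and green fluorescence was read at excitation 485 nm and emission 535 nm. Intensities were expressed as fluorescein-equivalent values.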

[12] = qHTS assay to test for compound auto fluorescence at 590 nm (red) in HEK293 cell free culture (AID 720683)
Procedure, shortened: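 Tox21 10K library compounds were pinned into cell-free DMEM with 10% FBS and fluorescence was read at excitation 540 nm. Activity is expressed as Rose Bengal sodium equivalency.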

[13] = qHTS assay to test for compound auto fluorescence at 590 nm (red) in HepG2 cell free culture (AID 720684)
Procedure, shortened: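 Ex 540 / Em 590 nm read of compound in cell-free MEM (10% FBS). Rose Bengal sodium reference.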

[14] = qHTS assay to test for compound auto fluorescence at 460 nm (blue) in HepG2 cell free culture (AID 720685)
Procedure, shortened: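 Cell-free plates of MEM plus 10% FBS received 23 nL compound or DMSO vehicle; blue-channel (405/460 nm) intensity scored against triamterene as reference fluorophore.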

[15] = qHTS assay to test for compound auto fluorescence at 535 nm (green) in HepG2 cell free culture (AID 720686)
[16] = qHTS assay to test for compound auto fluorescence at 460 nm (blue) in HepG2 cells (AID 720687)
Procedure, shortened: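 Cells (2,000/well in MEM with 10% FBS) attached overnight at 37 C, then were exposed to compound or DMSO for 1 hr at 37 C, 5% CO2. Fluorescence read at Ex/Em 405/460 nm, expressed as triamterene-equivalent signal.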

[17] = target: Glucocorticoid receptor (Homo sapiens) (UniProt P04150); assay: qHTS assay to identify small molecule agonists of the glucocorticoid receptor (GR) signaling pathway (AID 720691; active = well fitted activation curve with a large enough effect in the signal ratio in the repeat runs, not every such curve was filed as active; inconclusive = weak or mixed curves, or effect the other way; inactive = no such curve, though single readings can be large or run the other way; the % refers to the signal ratio; also: potency is read from the fitted curve at half-maximal effect)
Sequence of Glucocorticoid receptor (Homo sapiens) (P04150 whole entry, looked up): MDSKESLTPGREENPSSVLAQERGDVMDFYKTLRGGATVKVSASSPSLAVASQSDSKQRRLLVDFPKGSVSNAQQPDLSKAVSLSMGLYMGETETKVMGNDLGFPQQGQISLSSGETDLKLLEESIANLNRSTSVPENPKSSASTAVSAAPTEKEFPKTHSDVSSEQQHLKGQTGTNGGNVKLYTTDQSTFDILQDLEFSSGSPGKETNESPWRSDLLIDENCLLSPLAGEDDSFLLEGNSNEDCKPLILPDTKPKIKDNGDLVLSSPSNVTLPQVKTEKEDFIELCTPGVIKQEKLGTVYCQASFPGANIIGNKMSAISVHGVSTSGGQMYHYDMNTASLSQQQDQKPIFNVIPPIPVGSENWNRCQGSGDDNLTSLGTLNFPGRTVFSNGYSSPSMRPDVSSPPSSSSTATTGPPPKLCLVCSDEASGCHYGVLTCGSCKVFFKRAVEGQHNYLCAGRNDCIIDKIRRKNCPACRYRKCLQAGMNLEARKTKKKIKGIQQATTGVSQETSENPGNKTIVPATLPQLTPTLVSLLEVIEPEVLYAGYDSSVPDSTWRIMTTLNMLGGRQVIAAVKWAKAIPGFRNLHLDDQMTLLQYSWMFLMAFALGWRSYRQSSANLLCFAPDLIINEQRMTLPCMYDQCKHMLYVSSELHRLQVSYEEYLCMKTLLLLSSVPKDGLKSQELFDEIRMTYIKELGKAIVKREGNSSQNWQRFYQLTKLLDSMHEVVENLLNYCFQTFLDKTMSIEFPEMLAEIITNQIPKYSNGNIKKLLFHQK
Procedure, shortened: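 HeLa GR-bla reporter line; cells pre-incubated 4 h, compound in DMSO 18 h at 37 C; LiveBLAzer B/G FRET substrate 2 h RT; fluorescence intensity read-out.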

[18] = target: Glucocorticoid receptor (Homo sapiens) (UniProt P04150); assay: qHTS assay to identify small molecule antagonists of the glucocorticoid receptor (GR) signaling pathway (AID 720692; active = well fitted inhibition curve with a large enough effect in the signal ratio in the repeat runs, not every such curve was filed as active; inconclusive = weak or mixed curves, or effect the other way; inactive = no such curve, though single readings can be large or run the other way; the % refers to the signal ratio)
Procedure, shortened: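 Read-out: beta-lactamase FRET substrate fluorescence, 2 h at room temperature, in HeLa cells stably carrying a GRE-driven bla reporter. Compounds were co-incubated with 5 nM dexamethasone agonist (final) for 18 h at 37 C.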

[19] = qHTS assay to test for compound auto fluorescence at 460 nm (blue) in HEK293 cells (AID 720678)
Procedure, shortened: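 Measured: blue fluorescence (Ex 405/Em 460 nm) of compound-treated HEK293 cells, incubated overnight at 37C with 5% CO2 and scaled to triamterene equivalents.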

[20] = qHTS assay for small molecule disruptors of the mitochondrial membrane potential (AID 720635)
Procedure, shortened: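 HepG2 cells (2,000/well) attached overnight at 37C, then took compound for 1 hr at 37C, 5% CO2. Mito-MPS dye was added for 30 min; fluorescence was read at 490/535 nm (monomers) and 540/590 nm (aggregates).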
% is scaled to controls: 0 for no effect and ±100 for the full control effect.

CN(C(=O)C(Cl)Cl)c1ccc(OC(=O)c2ccco2)cc1
inactive: Potency [1] | Potency [2] | Potency [3] | Potency [4] | Potency [5] | outcome [6] | outcome [7] | outcome [8] | outcome [9] | Potency [10] | outcome [11] | outcome [12] | outcome [13] | Potency [14] | outcome [15] | Potency [16] | Potency [17] | Potency [18]

CNC(=S)NC
inactive: Potency [1] | Potency [2] | Potency [3] | Potency [4] | Potency [5] | outcome [6] | Potency [19] | outcome [8] | Potency [10] | outcome [11] | outcome [12] | outcome [13] | Potency [14] | outcome [15] | Potency [16] | Potency [17]

CC1(C)O[C@@H]2C[C@H]3[C@@H]4CCC5=CC(=O)C=C[C@]5(C)[C@H]4[C@@H](O)C[C@]3(C)[C@]2(C(=O)CO)O1
active: Potency [2] 11.9 nM | Potency [17] 30.1 nM [inconclusive]
inactive: Potency [1] | Potency [3] | Potency [4] | Potency [5] | outcome [6] | outcome [7] | Potency [19] | outcome [8] | outcome [9] | Potency [10] | outcome [11] | outcome [12] | outcome [13] | outcome [15] | Potency [16]

CO[C@H]1O[C@H](CO)[C@@H](O)[C@H](O)[C@H]1O
inactive: Potency [1] | Potency [2] | Potency [3] | Potency [4] | Potency [20] | outcome [6] | outcome [7] | Potency [19] | outcome [8] | outcome [9] | Potency [10] | outcome [11] | outcome [12] | outcome [13] | Potency [14] | outcome [15] | Potency [16]

CCn1cc(C(=O)O)c(=O)c2cc(F)c(N3CCNCC3)nc21
inactive: Potency [1] | Potency [2] | Potency [3] | Potency [4] | Potency [5] | fluorescence, % of fluorescein control [7] -0.0415% [at 18.6 µM] | fluorescence, % of triamterene [19] -0.37% [at 18.6 µM] | fluorescence, % of fluorescein [9] -0.0016% [at 18.6 µM] | fluorescence, % of fluorescent control [10] -0.0171% [at 18.6 µM] | activity change [11] 0.0215% [at 18.6 µM] | fluorescence, % of fluorescent control [12] -0.252% [at 18.6 µM] | fluorescence, % of Rose Bengal [13] -0.483% [at 18.6 µM] | fluorescence, % of fluorescein control [15] -0.0379% [at 18.6 µM] | fluorescence, % of fluorescent control [16] -0.0048% [at 18.6 µM]

CNC(=O)N(c1ccccc1)c1ccccc1
inactive: Potency [1] | Potency [2] | Potency [3] | Potency [4] | Potency [5] | outcome [6] | Potency [19] | outcome [8] | outcome [9] | Potency [10] | outcome [11] | outcome [12] | outcome [13] | Potency [14] | outcome [15] | Potency [16]

O=C(NCCCN1CCOCC1)c1ccc(Cl)cc1
inactive: Potency [1] | Potency [2] | Potency [3] | Potency [4] | Potency [5] | outcome [7] | Potency [19] | outcome [8] | outcome [9] | Potency [10] | outcome [11] | outcome [12] | outcome [13] | Potency [14] | outcome [15] | Potency [16] | Potency [17] | Potency [18]

O=C(O)c1cccnc1C(=O)O
inactive: Potency [1] | Potency [2] | Potency [3] | Potency [4] | Potency [5] | outcome [6] | outcome [7] | Potency [19] | outcome [8] | outcome [9] | Potency [10] | outcome [11] | outcome [12] | outcome [13] | Potency [14] | outcome [15] | Potency [16]

O=C1NCCN1
inactive: Potency [1] | Potency [2] | Potency [3] | Potency [4] | Potency [5] | outcome [7] | outcome [8] | outcome [9] | Potency [10] | outcome [11] | outcome [12] | outcome [13] | Potency [14] | outcome [15] | Potency [16] | Potency [17] | Potency [18]

C=CC(C)(O)CCCC(C)CCCC(C)CCCC(C)C (stereo unspecified)
inactive: Potency [1] | Potency [2] | Potency [3] | Potency [4] | Potency [5] | outcome [6] | outcome [7] | Potency [19] | outcome [8] | outcome [9] | Potency [10] | outcome [11] | outcome [12] | outcome [13] | Potency [14] | outcome [15] | Potency [16] | Potency [17] | Potency [18]

CC1CC(O)CC(C)(C)C1 (stereo unspecified)
inactive: Potency [1] | Potency [2] | Potency [3] | Potency [4] | Potency [5] | Potency [20] | outcome [7] | Potency [19] | outcome [8] | outcome [9] | Potency [10] | outcome [11] | outcome [12] | outcome [13] | Potency [14] | outcome [15] | Potency [16] | Potency [17] | Potency [18]

COc1ccccc1N=Nc1c(S(=O)(=O)O)cc2cc(S(=O)(=O)O)cc(NC(C)=O)c2c1O
active: Potency [4] 28800 nM
inactive: Potency [1] | Potency [2] | Potency [3] | Potency [5] | outcome [6] | outcome [7] | Potency [19] | outcome [9] | Potency [10] | outcome [11] | outcome [12] | outcome [13] | Potency [14] | outcome [15] | Potency [16] | Potency [17] | Potency [18]

C/C=C(\C)C(=O)OCCC(C)CCC=C(C)C (stereo unspecified)
inactive: Potency [1] | Potency [2] | Potency [3] | Potency [4] | Potency [5] | Potency [20] | outcome [7] | Potency [19] | outcome [8] | outcome [9] | Potency [10] | outcome [11] | outcome [12] | outcome [13] | Potency [14] | outcome [15] | Potency [16] | Potency [17] | Potency [18]

CCCCCCOC(=O)C(C)C
inactive: Potency [1] | Potency [2] | Potency [3] | Potency [4] | Potency [5] | Potency [20] | outcome [6] | outcome [7] | outcome [8] | Potency [10] | outcome [11] | outcome [12] | outcome [13] | Potency [14] | outcome [15] | Potency [16]
